This is a sample that favours compounds with a hit; in the whole collection about 1.9% have one here.
Vif imaging: HIV Vif inhibition. HEK293T cells, Vif self-association by quenched fluorescence, imaging, 24 h. inhibition, % at 7.49 µM. 340,000 tested, 0.35% active; in the data active = inhibition above about 50%, passing the limit was not always enough
dFosB act-1: mouse delta FosB homodimer activation; purified delta FosB, TAMRA-CDK5 oligo fluorescence polarization; percent of positive-control signal above neutral wells; activation, % at 25 µM; 340,000 tested, 0.99% active; AID 493131;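 active = mean activation above about 17%, with every replicate also reaching it, limit read from the data, passing the limit was not always enough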
A1 inh: inhibitors of the anti-apoptotic protein A1, read as caspase activation. MEF A1-2A-BIM cells, Caspase-Glo 3/7 luminescence, 3 h; percent of clofoctol response, vehicle zero. caspase activation, % (test concentration not listed). 330,000 tested, 0.066% active;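 active = over half of replicate activation scores above 10%, or exactly half above 10 with the replicate mean above 10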
GSIS activator: primary screen for activators of insulin secretion dependent on glucose, INS-1E cells, GLuc reporter luminescence; AID 743287; INS-1E GLuc reporter insulin secretion, 2-3 h; 370,000 tested, 0.61% active; activation, % at 16.6 µM;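 active = lowest replicate activation of at least 40%, so every replicate reaches that level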;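 note: 0% = median of neutral control wells and 100% = median of IBMX positive control wells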
Neddylation inh: blocks human cullin neddylation | 360,000 tested, 0.58% active | AID 651699 | TR-FRET cullin neddylation, biochemical | P61081+Q13564 | inhibition, % at 25 µM; in the data active = inhibition above about 36%
Target sequence (P61081 whole entry, looked up): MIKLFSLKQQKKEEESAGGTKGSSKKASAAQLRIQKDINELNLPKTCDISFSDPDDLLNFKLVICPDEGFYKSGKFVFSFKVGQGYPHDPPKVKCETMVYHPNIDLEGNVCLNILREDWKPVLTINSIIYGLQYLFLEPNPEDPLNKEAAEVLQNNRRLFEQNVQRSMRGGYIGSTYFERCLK
Target sequence (Q13564 whole entry, looked up): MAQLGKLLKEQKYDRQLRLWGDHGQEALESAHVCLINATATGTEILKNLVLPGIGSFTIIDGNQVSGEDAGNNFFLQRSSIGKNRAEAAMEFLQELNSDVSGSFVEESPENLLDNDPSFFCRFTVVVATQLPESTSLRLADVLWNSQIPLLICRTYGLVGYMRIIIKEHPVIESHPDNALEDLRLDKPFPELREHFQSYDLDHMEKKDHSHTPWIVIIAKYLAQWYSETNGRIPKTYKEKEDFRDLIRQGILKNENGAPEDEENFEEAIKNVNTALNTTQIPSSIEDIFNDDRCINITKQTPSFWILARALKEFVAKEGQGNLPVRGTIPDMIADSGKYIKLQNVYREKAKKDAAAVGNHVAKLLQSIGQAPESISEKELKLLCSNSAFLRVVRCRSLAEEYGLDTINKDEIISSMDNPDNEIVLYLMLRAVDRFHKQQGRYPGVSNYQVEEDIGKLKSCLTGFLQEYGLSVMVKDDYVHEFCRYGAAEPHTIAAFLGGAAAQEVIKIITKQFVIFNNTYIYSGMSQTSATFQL
dFosB act-2: enhances mouse delta FosB homodimer binding to DNA; 2,400 tested, under 10 active; activation, % at 24.9 µM; AID 588690; shares compounds with dFosB act-1; purified delta FosB, TAMRA-CDK5 oligo fluorescence polarization; normalised: neutral wells 0, positive control 100;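 active = highest replicate activation at or above 34% and every replicate reaching that threshold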;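 note: higher polarization means more probe DNA bound by delta FosB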
Active calls of the source: *; / = no result shown.

SMILES	Vif imaging	dFosB act-1	A1 inh	GSIS activator	Neddylation inh	dFosB act-2
CN1[C@@H]2Cn3c(ccc(-c4ccc(F)cc4)c3=O)[C@H]1[C@@H](C(=O)Nc1nccs1)[C@@H]2CO	/	/	/	-4.4	/	/
COc1ccc(OC)c(-c2cc(C(=O)Nc3ccc(F)cc3F)no2)c1	1.9	33.3*	-0.2	9.6	14.6	6.2
O=C(C1CC1)N1C[C@H]2[C@@H](c3ccccc31)[C@@H](CO)N2C(=O)c1cccc(F)c1	/	/	/	-2.4	/	/
O=C(N/N=C/c1ccccc1F)c1cc2c(ccc3ccccc32)o1	/	13.9	0.5	8.6	/	/
COc1ccc(NC(=O)c2cc(-c3ccc(C)c(C)c3O)n[nH]2)cc1Cl	-11.4	12.9	1.0	-22.6	10.9	/
COc1cc(-c2cc(C(=O)Nc3c(Cl)cc(Cl)cc3Cl)c3ccccc3n2)cc(OC)c1OC	-13.0	-6.2	0.5	/	-76.6	/
O=Nc1c2cc(-c3ccccc3)[nH]nc-2c2ccccc12	-11.6	5.5	/	5.2	-12.2	/
CC12CCC(=O)C=C1CCC1C2C(O)CC2(C)C1CCC2(O)C(=O)CO (stereo not drawn)	50.1*	4.2	0.6	-4.9	0.9	/
CC(=O)c1cccc(NC(=O)/C=C/c2ccc([N+](=O)[O-])s2)c1	20.9	-8.4	/	5.7	12.7	/
CC(=O)c1cn(CC(=O)Nc2ccc(C)cc2C)c2ccccc12	-21.8	27.9*	-0.6	/	-6.9	7.6
O=C(Nc1ccc2oc(-c3ccncc3)nc2c1)c1ccc2c(c1)OCO2	2.0	-6.9	0.2	6.7	14.4	/
Cc1noc(C)c1NC(=O)Nc1cccc2c1O[C@@H](CN(C)C(=O)Nc1ccc3c(c1)OCO3)[C@H](C)CN([C@H](C)CO)C2=O	/	/	/	8.0	/	/
O=C(Nc1ccc(NC(=O)c2cc3ccccc3o2)cc1)c1ccc2c(c1)OCCO2	-14.9	42.5*	-0.6	20.3	/	-1.1
Cc1ccc(NC(=O)c2ncn(CC(=O)NCc3nc4ccccc4[nH]3)n2)cc1C	/	46.7*	/	-1.6	30.5	-6.8
COCCn1c(N)c(N(Cc2ccccc2)C(=O)c2ccc(-c3ccc(Cl)cc3)o2)c(=O)[nH]c1=O	2.7	23.2*	0.3	5.2	-1.1	0.7
CC(=O)Nc1ccc(CN2CCc3c([nH]c4ccccc34)C2C(C)(C)C)cc1 (stereo not drawn)	2.3	1.5	0.4	-14.4	31.6	/
Cc1ccc(C(=O)NC2CCCCCCC2)cc1S(=O)(=O)N1CCOCC1	-7.3	-2.5	/	1.1	-1.7	/
COc1ccc(/C=N/NC(=O)c2cc(-c3ccccc3)nc3ccccc23)c(OC)c1	-1.5	22.6*	-1.6	-15.2	/	0.9
CCOC(=O)C(C)Oc1cccc2c(=O)n(CC(=O)NCc3ccccc3)ccc12 (stereo not drawn)	29.6	-9.0	-0.4	4.6	6.3	/
C[C@@H]1CCCCO[C@H](CN(C)C(=O)Nc2ccc3c(c2)OCO3)[C@H](C)CN([C@@H](C)CO)C(=O)c2cc(NC(=O)Nc3cccc4ccccc34)ccc2O1	/	/	/	13.9	/	/
Cc1c(Cl)cccc1NC(=O)CC1Oc2ccccc2NC1=O (stereo not drawn)	-13.6	23.5*	0.2	0.0	-2.8	4.7
O=C(C[C@H]1C=C[C@H](NC(=O)Nc2ccccc2F)[C@@H](CO)O1)NCc1ccc(F)cc1	/	/	/	17.4	/	/
COc1ccc(CN2CN(S(=O)(=O)c3cccs3)c3nc4ccccc4nc32)cc1	-2.2	57.9*	-4.3	5.5	-9.7	-3.3
Cc1ccc(-n2nnc3c(=O)n(CC(=O)NCc4ccccc4)cnc32)cc1	-10.1	26.8*	0.5	-1.8	-2.8	4.1
Cc1nn(CC(=O)NCCc2cccs2)c(=O)c2cc3ccccc3n12	4.7	26.4*	-0.5	15.5	0.1	3.8
SMILES	Vif imaging	dFosB act-1	A1 inh	GSIS activator	Neddylation inh	dFosB act-2
CN1c2ccc(-c3cccc(F)c3)cc2[C@@H]2[C@@H](CCN2C(=O)Cc2ccccc2)[C@@H]1CO	/	/	/	-6.8	/	/
CC(=O)c1sc(NC(=O)c2ccc(F)c(F)c2)nc1C	-5.9	28.4*	-13.0	-16.7	-22.5	1.3
O=C(Cn1cnc2sc3c(c2c1=O)CCCC3)NCC(=O)Nc1c(F)cccc1F	6.1	31.8*	0.5	3.1	2.2	0.3
Cc1noc(C)c1S(=O)(=O)Nc1cccc2c1O[C@@H](CN(C)CC1CCCCC1)[C@@H](C)CN([C@@H](C)CO)C2=O	/	/	/	19.8	/	/
C[C@H]1CN([C@@H](C)CO)C(=O)c2c(c3ccccc3n2C)-c2ccccc2CO[C@@H]1CN(C)C(=O)Cc1ccccc1	/	/	/	-1.2	/	/
COc1cc(/C=N/NC(=O)c2cccnc2)ccc1OCC(=O)Nc1c(C)cc(C)cc1C	-6.5	25.6*	1.0	9.4	23.3	5.7
O=C1CSC(c2ccccn2)N1c1ccccc1 (stereo not drawn)	-1.8	8.6	1.3	16.2	7.5	/
Cn1nc(C(=O)Nc2ccc(Br)cc2)cc1C(=O)Nc1ccc(Br)cc1	38.4	40.0*	1.4	5.8	-6.0	4.6
COCC(=O)N(C)C[C@H]1Oc2ncc(C3=CCCC3)cc2C(=O)N([C@H](C)CO)C[C@@H]1C	/	/	/	8.5	/	/
COc1ccc(/C=C/C(=O)NC(=S)Nc2ccc(S(N)(=O)=O)cc2)cc1OC	-4.3	46.6*	0.4	44.1*	35.0	1.6
CCC(=O)Nc1nnc(SCC(=O)NCc2ccc3c(c2)OCO3)s1	-1.3	22.6*	-0.4	22.3	-3.1	-1.1
COc1ccc(/C=C/C(=O)NC(=S)Nc2ccccc2)cc1OC	0.5	32.9*	0.6	14.8	3.9	-0.3
CCN(CC)CCNC(=O)CCc1c(C)nc2c(c(C)nn2-c2ccc(C)c(C)c2)c1C	-2.1	19.6*	-0.3	4.7	/	1.2
CCN(CC(=O)Nc1ccc(NC(C)=O)cc1)C(=O)/C=C/c1cn(-c2ccccc2)nc1-c1ccc(F)cc1	10.8	21.0*	0.5	-6.2	13.3	0.7
COc1cc(COCC(O)CN2CCN(CCN3C(=O)c4cccc5cccc(c45)C3=O)CC2)cc(OC)c1OC (stereo not drawn)	-8.8	37.1*	1.9	15.8	-17.5	0.8
COc1ccc(-c2cc(C(=O)Nc3nc4c(C)cccc4s3)c3ccccc3n2)cc1OC	-18.3	39.1*	/	-2.8	/	1.2
O=C(NC(=S)Nc1ccc(N2CCOCC2)cc1)c1cccc(Cl)c1Cl	-0.5	-8.3	0.7	-7.2	3.1	/
CCN(CC)CCN(C(=O)c1ccc2c(c1)CCCC2)c1nc2ccc(OC)cc2s1	4.3	22.9*	1.0	-53.0	9.1	0.5
COc1ccc(NC(=O)N(C)C[C@H]2OCCCC[C@@H](C)Oc3ccc(NS(=O)(=O)c4cn(C)cn4)cc3C(=O)N([C@H](C)CO)C[C@@H]2C)cc1	/	/	/	0.4	/	/
Nc1nonc1-n1nnc(C(=O)N/N=C/c2c(Cl)cccc2Cl)c1CSC1=NCCS1	3.6	26.6*	0.4	3.3	1.2	1.9
O=c1c(-c2cccs2)nc2ccccc2n1C(c1ccccn1)c1nc2ccccc2[nH]1 (stereo not drawn)	/	/	/	0.9	/	/
C[C@@H]1CCCCO[C@H](CN(C)C(=O)Nc2ccc3c(c2)OCO3)[C@@H](C)CN([C@H](C)CO)C(=O)c2cc(NS(=O)(=O)c3cn(C)cn3)ccc2O1	/	/	/	4.2	/	/
CCOC(=O)c1c(CSC(=N)N)n(-c2ccc(C)cc2)c2cc(Br)c(OC(C)=O)cc12	0.8	36.5*	0.1	/	1.5	1.9
